Drawing on PubChem BioAssay (NCI), this text covers growth for 16 compounds.

The structures appear in SMILES notation. Where “and” joins values, the source holds several entries; their conditions need not be identical. Equal entries are not always repeated. This is part of a sample that, as a whole, favours compounds with a hit. Of some 83,000 tested, about 20% had one in any assay.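 Compound tested at a single concentration for 48 hours in 96-well plates; a percent growth value below 10 was scored as active.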 Calls of active or inactive are those of the source.

The test system of this assay is OVCAR-3 ovarian. Put plainly: NCI-60 one-dose screen, 48 h (100 = growth as untreated, 0 = no growth, -100 = all killed). Conditions: 10 µM unless noted.
With `CCOC(=O)C1C(C=C(C)C)C1(C)C` (stereo unspecified), the growth was 103% (inactive).

Consider `O=C/C=C/c1ccco1`, for which the growth was 110% (inactive).

For `Cn1cc(-c2csc(-c3cn(CCCCN4CCOCC4)c4ccc(F)cc34)n2)c2cccnc21`, the growth was 90% (inactive).

With `CC(=O)Nc1nc2c(s1)C1=CC[C@H]3[C@@H]4CC[C@H](OC(C)=O)[C@@]4(C)CC[C@@H]3[C@@]1(C)CC2`, the growth is 20.1% (inactive).

As to `C[C@]12CC[C@H](O)C[C@@H]1CC[C@@H]1[C@@H]2CC[C@]2(C)OC(=O)CC[C@@H]12`, the growth is 99% (inactive).

With `C[C@]12CCc3sc(Nc4ccc(O)cc4)nc3C1=CC[C@@H]1[C@@H]2CC[C@]2(C)C(=O)CC[C@@H]12`, the growth is -31.7% (active).

As to `O=C(O)C(Br)CBr` (stereo unspecified), the growth was 106% (inactive).

`Cc1cc[c-]cc1.Fc1c[c-]c(-c2ccccn2)c(F)c1.N#CCC[PH+](CCC#N)c1ccccc1.[Pt+2]`: the growth was 28.5% (inactive).

`O=P(O)(Nc1ccccc1)Nc1ccccc1`: the growth is 94.4% (inactive).

`Cc1cc(N(CCCl)CCCl)ccc1C=Nc1ccc(-c2csc(-c3ccccc3)n2)cc1`: the growth was 89.7% (inactive).

Regarding `Oc1ccccc1C=NCCN=Cc1ccccc1O`, the growth was 102% (inactive).

As for `COC12CC3(C)C(C4=CC(=O)OC4)CCC3(O)C3CCC4=CC(=O)CCC4(CO1)C32` (stereo unspecified), the growth was 118% (inactive).

For the compound `CC12CCC3C(CCC4CC(O)CCC43C)C1CCC2=O` (stereo unspecified), the growth is 100% (inactive).

Regarding `COc1cc(-c2ccc(N)c(OC)c2)ccc1N`, the growth was 104% (inactive).

For the compound `COc1ccn(C)c(=O)c1C#N`, the growth was 93.8% (inactive).

Regarding `CCCCCCCCCCCCCCCC[N+](C)(C)Cc1ccccc1`, the growth was 1.73% (active) and -74% (active).
